“And” between values parts separate entries of the source, which are not always exact repeats. Identical values can stand only once. Inconclusive results are not listed. The source made the active and inactive calls. The calls were made as follows: active = hit-call score of the fitted dose curve at least 0.9, where 1 is the maximum; inconclusive = response in the unintended direction; inactive = score below 0.9.
target: human Vascular Endothelial Growth Factor Receptor 3 (VEGFR3), FLT4 (gene 2324) (UniProt P35916); assay: NVS_ENZ_hVEGFR3: NovaScreen (NVS) Enzymatic Assay for human Vascular Endothelial Growth Factor Receptor 3 (VEGFR3) (AID 2283229)
Outline: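 Chemicals first run in duplicate at 25 uM, with actives re-tested in concentration series to a top of 50 uM. Recombinant VEGFR3 activity measured after 1 h via fluorescence with mobility-shift product separation; inhibition fitted relative to DMSO.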

Chain of human Vascular Endothelial Growth Factor Receptor 3 (VEGFR3), FLT4 (gene 2324) (P35916 whole entry, looked up): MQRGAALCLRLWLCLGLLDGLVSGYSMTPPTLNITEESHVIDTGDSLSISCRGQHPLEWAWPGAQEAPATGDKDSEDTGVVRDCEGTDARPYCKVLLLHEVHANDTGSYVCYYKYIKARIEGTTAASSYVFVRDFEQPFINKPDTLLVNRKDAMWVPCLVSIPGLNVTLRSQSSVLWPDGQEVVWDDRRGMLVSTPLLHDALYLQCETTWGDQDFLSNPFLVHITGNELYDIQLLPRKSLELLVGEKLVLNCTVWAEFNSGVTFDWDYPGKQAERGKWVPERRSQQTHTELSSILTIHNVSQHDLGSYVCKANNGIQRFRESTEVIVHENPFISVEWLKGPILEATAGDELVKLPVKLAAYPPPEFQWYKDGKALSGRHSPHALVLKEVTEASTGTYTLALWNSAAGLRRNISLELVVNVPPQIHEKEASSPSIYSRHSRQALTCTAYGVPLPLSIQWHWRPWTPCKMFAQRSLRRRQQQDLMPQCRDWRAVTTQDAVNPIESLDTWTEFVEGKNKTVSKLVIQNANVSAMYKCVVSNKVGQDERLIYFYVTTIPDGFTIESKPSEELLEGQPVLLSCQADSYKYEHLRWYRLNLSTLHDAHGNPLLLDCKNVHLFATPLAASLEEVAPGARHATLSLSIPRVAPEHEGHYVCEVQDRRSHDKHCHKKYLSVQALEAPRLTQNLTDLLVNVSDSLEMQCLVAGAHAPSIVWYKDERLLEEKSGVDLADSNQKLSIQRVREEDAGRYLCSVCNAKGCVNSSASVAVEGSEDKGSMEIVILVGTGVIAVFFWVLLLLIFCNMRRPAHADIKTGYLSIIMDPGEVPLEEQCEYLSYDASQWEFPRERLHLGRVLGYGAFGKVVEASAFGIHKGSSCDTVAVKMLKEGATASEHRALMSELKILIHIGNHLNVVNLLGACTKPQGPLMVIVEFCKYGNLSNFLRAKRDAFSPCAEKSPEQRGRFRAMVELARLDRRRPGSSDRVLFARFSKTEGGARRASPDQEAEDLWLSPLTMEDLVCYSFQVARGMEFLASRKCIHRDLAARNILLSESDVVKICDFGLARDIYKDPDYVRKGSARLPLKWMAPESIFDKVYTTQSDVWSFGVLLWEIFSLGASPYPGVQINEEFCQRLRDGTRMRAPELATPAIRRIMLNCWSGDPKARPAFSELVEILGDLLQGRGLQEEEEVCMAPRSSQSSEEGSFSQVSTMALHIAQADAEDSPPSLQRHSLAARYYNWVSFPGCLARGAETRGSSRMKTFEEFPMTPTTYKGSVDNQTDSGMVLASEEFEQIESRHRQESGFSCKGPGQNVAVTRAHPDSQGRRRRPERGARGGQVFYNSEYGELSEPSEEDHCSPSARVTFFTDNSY

**Q.** Which outcome does the source give for `CCCOc1nn(C(=O)NS(=O)(=O)c2ccccc2C(=O)OC)c(=O)n1C` here?
**A.** inactive

**Q.** `CCC(=NOC/C=C/Cl)C1=C(O)CC(C2CCOCC2)CC1=O` (stereo unspecified) was tested. Which outcome did it give?
**A.** inactive

**Q.** How did the AC50 turn out when `CN(C)[C@@H]1C(=O)C(C(N)=O)=C(O)[C@@]2(O)C(=O)C3=C(O)c4c(O)cccc4[C@@](C)(O)[C@H]3[C@H](O)[C@@H]12` was run?
**A.** 6.44 µM (active) and 3.42 µM (active) and 969 nM (active)

target: sheep Cyclooxygenase-2 (Cox2), PTGS2 (gene 443460) (UniProt P79208); assay: NVS_ENZ_oCOX2: NovaScreen (NVS) Enzymatic Assay for sheep Cyclooxygenase-2 (Cox2) (AID 2283231)
Outline: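 Enzyme extracted from ovine placenta tested cell-free; activity read colorimetrically by absorbance 0.66 hour after dosing. Primary screen in duplicate at 25 uM; hits rerun as concentration series to 50 uM, loss of signal versus DMSO baseline.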

Chain of sheep Cyclooxygenase-2 (Cox2), PTGS2 (gene 443460) (P79208 whole entry, looked up): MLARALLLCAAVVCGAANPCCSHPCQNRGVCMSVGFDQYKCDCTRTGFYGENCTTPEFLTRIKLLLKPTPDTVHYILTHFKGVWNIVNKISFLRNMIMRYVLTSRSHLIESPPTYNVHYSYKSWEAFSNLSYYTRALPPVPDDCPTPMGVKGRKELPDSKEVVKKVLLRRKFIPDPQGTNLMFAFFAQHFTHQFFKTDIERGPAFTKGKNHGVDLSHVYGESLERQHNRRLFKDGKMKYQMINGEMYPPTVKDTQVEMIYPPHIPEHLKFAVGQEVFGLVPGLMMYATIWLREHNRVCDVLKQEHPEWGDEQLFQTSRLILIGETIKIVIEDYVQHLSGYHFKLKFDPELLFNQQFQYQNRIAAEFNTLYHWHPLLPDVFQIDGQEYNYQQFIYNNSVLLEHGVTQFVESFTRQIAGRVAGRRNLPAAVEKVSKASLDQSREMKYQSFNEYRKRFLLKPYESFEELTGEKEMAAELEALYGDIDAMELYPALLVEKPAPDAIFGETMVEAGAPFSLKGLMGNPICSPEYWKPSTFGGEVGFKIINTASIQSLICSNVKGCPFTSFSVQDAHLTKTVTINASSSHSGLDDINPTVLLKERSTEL

**Q.** `FC(F)C(F)(F)OCC(Cn1cncn1)c1ccc(Cl)cc1Cl` (stereo unspecified) was tested. Which AC50 did it give?
**A.** 670 nM (active)

**Q.** With `CC[C@H](C)[C@H]1O[C@]2(C=C[C@@H]1C)C[C@@H]1C[C@@H](C/C=C(\C)[C@@H](O[C@H]3C[C@H](OC)[C@@H](O[C@H]4C[C@H](OC)[C@@H](NC)[C@H](C)O4)[C@H](C)O3)[C@@H](C)/C=C/C=C3\CO[C@@H]4[C@H](O)C(C)=C[C@@H](C(=O)O1)[C@]34O)O2` as the compound, how does the AC50 read?
**A.** 39.6 nM (active)

**Q.** Which AC50 does the source give for `CN(C)[C@@H]1C(=O)C(C(N)=O)=C(O)[C@@]2(O)C(=O)C3=C(O)c4c(O)cccc4[C@@](C)(O)[C@H]3[C@H](O)[C@@H]12` here?
**A.** 1890 nM (active)

target: rat Adenylate Cyclase, Forskolin Stimulated, Adcy5 (gene 64532) (UniProt Q04400); assay: NVS_ENZ_rACFSKBinding: NovaScreen (NVS) Enzymatic Assay for rat Adenylate Cyclase, Forskolin Stimulated (AID 2283232)
Description: NVS_ENZ_rACFSKBinding is a biochemical, single-readout assay that uses extracted gene-proteins from Rat forebrain membranes in a tissue-based cell-free assay. Measurements were taken 1 hour after chemical dosing in a 48-well plate.NVS_ENZ_rACFSKBinding is one of one assay component(s) measured or calculated from the NVS_ENZ_rACFSKBinding assay. It is designed to make measurements of enzyme activity, a form of enzyme reporter, as detected with scintillation counting signals by Filter-based radiodetection technology.Data from the assay component NVS_ENZ_rACFSKBinding was analyzed into 1 assay endpoint. This assay endpoint, NVS_ENZ_rACFSKBinding, was analyzed in the positive analysis fitting direction relative to DMSO as the negative control and baseline of activity. Using a type of enzyme reporter, loss-of-signal activity can be used to understand changes in the enzymatic activity as they relate to the gene Adcy5. Furthermore, this assay endpoint can be referred to as a primary readout, because this assay has produced multiple assay endpoints where this one serves a enzymatic activity function. To generalize the intended target to other relatable targets, this assay endpoint is annotated to the lyase intended target family, where the subfamily is adenylyl cyclase.
Binding assays used specific radioligands (tritiated, iodinated) with non-radioactive competitive displacement ligands in agonist or antagonist protocols (as indicated) and various reference compounds and inhibitors to titrate specific binding to receptors and transporters. Most enzyme assays (CYPs, kinases, phosphatases, proteases, HDACs) used recombinant protein and specific substrates (fluorescence mostly, some colorimetric and radioactive) and inhibitors, followed by a biochemical separation of substrate and product. All assays for the biochemical HTS were initially run in duplicate at a single concentration (10 uM for CYP450 assays and 25 uM for all others). Assay-chemical combinations meeting a pre-defined threshold (e.g., 30% inhibition and other criteria defined below) were then run in singleton concentration-response format with maximum concentration of 20 uM for CYPs and 50 uM for all others. Each assay was run with positive and negative controls, and concurrent controls on every plate. The follow-up (secondary) screen tested active chemical-pairs in concentration series, as well as a few additional assays not tested in the primary screen, some selected negative inactives, and several cases re-run in the concentration series for confirmatory purposes.

Chain of rat Adenylate Cyclase, Forskolin Stimulated, Adcy5 (gene 64532) (Q04400 whole entry, looked up): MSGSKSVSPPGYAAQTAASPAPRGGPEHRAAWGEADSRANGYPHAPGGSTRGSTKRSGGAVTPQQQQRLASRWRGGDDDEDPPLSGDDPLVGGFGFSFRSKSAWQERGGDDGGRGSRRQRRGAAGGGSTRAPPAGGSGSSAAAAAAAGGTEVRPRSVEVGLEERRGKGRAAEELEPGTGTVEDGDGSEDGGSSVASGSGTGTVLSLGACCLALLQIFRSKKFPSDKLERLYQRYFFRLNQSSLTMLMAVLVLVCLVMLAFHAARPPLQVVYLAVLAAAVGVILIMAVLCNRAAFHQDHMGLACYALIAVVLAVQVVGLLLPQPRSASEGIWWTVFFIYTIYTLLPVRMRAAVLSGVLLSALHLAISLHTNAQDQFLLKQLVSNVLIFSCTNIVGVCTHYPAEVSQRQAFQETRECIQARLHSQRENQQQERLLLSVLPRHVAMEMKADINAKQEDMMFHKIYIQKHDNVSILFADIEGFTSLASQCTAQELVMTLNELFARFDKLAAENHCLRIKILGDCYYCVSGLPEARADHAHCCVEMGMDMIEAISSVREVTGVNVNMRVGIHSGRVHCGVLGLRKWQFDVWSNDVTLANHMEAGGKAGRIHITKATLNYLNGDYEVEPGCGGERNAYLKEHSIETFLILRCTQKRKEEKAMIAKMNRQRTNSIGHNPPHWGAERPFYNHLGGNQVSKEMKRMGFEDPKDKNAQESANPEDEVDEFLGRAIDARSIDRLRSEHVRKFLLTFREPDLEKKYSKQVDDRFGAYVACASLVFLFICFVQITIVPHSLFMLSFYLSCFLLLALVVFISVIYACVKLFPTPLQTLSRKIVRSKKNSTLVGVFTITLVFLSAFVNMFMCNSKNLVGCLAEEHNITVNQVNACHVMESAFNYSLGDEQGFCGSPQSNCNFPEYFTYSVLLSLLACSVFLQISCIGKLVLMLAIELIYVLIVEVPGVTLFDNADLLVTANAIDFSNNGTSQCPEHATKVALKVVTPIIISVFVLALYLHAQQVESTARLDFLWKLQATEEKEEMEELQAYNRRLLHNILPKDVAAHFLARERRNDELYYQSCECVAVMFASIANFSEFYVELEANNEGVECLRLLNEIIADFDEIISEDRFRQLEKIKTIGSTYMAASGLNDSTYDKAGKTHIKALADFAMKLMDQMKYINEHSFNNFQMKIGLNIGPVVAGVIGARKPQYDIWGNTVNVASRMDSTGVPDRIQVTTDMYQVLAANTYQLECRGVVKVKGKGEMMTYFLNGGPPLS

**Q.** `N#CSCSC#N` was tested. Which AC50 did it give?
**A.** 25000 nM (active)

**Q.** How did the outcome turn out when `S=C1NCCN1` was run?
**A.** inactive

**Q.** How did the AC50 turn out when `COP(=O)(OC)OC(Br)C(Cl)(Cl)Br` (stereo unspecified) was run?
**A.** 14600 nM (active)

**Q.** Which outcome does the source give for `Cc1ccn2nc(S(=O)(=O)Nc3c(F)cccc3F)nc2n1` here?
**A.** inactive

**Q.** Which outcome does the source give for `CCOP(=S)(OCC)OC(Cl)C(Cl)(Cl)Cl` (stereo unspecified) here?
**A.** inactive
